For 15 targets, NP40-soluble protein abundance results are on record in the supplement of paper PMC6411743.

Compound in this assay: Nc1nc2c(ncn2[C@@H]2O[C@H](COP(=O)(O)OP(=O)(O)OP(=O)(O)O)[C@@H](O)[C@H]2O)c(=O)[nH]1 [guanosine triphosphate]
As to the kind of experiment: NP40-soluble protein abundance relative to vehicle (solubility fold change) (ratio); higher = more soluble protein in presence of GTP. The procedure, abridged: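 Each value is a fold change relative to the detergent-processed vehicle, calculated per replicate from vsn-normalised intensities. Jurkat crude lysate received eight concentrations (0.1 to 10 mM) for 10 min at room temperature and 3 min at 37 °C, then was solubilised in 0.8% NP40 with benzonase (60 min, 4 °C). The ultracentrifuged supernatant was TMT-labelled and run by LC-MS/MS in three independent experiments.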

± gives the standard deviation of the averaged measurements. Of roughly 5,400 targets only a part is listed; those with the largest changes were picked by preference.

UniProt P38159, sequence (P38159 whole entry): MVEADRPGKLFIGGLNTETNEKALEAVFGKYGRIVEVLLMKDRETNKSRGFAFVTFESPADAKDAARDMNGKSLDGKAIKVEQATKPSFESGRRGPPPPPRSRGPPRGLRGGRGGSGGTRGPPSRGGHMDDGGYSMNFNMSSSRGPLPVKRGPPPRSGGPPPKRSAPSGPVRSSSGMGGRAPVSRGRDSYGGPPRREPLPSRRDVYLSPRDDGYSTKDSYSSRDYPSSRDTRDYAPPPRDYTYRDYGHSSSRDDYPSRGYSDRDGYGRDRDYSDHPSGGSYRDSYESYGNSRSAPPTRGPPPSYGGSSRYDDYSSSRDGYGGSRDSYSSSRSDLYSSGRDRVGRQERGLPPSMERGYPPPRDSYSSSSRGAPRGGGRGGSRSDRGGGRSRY
UniProt O75554, sequence (O75554 whole entry): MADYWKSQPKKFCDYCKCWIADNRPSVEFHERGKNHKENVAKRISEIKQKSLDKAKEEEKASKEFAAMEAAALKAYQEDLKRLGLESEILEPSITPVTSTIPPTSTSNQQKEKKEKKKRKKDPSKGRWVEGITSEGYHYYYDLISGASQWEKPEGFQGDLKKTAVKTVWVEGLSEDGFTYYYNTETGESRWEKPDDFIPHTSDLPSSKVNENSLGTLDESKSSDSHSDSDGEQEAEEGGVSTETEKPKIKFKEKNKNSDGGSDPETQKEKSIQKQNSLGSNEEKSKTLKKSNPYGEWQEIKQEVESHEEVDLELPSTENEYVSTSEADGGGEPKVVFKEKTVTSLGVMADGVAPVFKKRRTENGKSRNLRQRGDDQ
UniProt P06729, sequence (P06729 whole entry): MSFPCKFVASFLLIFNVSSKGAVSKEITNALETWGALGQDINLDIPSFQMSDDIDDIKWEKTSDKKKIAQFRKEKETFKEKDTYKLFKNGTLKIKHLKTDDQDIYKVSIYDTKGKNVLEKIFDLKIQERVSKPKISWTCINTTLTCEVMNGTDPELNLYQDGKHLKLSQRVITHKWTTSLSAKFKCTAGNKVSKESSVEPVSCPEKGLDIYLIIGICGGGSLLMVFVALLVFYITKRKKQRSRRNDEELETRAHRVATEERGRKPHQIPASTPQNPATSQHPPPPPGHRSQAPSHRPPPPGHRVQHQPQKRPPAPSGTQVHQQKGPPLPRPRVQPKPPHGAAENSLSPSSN
UniProt P10412, sequence (P10412 whole entry): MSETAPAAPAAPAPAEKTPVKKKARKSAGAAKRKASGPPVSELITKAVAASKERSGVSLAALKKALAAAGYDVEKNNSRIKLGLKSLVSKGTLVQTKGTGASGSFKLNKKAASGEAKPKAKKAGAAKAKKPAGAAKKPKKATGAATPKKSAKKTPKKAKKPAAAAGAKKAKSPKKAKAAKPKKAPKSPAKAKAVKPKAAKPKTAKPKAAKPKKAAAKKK
UniProt Q9Y2L5, sequence (Q9Y2L5 whole entry, one chain of several): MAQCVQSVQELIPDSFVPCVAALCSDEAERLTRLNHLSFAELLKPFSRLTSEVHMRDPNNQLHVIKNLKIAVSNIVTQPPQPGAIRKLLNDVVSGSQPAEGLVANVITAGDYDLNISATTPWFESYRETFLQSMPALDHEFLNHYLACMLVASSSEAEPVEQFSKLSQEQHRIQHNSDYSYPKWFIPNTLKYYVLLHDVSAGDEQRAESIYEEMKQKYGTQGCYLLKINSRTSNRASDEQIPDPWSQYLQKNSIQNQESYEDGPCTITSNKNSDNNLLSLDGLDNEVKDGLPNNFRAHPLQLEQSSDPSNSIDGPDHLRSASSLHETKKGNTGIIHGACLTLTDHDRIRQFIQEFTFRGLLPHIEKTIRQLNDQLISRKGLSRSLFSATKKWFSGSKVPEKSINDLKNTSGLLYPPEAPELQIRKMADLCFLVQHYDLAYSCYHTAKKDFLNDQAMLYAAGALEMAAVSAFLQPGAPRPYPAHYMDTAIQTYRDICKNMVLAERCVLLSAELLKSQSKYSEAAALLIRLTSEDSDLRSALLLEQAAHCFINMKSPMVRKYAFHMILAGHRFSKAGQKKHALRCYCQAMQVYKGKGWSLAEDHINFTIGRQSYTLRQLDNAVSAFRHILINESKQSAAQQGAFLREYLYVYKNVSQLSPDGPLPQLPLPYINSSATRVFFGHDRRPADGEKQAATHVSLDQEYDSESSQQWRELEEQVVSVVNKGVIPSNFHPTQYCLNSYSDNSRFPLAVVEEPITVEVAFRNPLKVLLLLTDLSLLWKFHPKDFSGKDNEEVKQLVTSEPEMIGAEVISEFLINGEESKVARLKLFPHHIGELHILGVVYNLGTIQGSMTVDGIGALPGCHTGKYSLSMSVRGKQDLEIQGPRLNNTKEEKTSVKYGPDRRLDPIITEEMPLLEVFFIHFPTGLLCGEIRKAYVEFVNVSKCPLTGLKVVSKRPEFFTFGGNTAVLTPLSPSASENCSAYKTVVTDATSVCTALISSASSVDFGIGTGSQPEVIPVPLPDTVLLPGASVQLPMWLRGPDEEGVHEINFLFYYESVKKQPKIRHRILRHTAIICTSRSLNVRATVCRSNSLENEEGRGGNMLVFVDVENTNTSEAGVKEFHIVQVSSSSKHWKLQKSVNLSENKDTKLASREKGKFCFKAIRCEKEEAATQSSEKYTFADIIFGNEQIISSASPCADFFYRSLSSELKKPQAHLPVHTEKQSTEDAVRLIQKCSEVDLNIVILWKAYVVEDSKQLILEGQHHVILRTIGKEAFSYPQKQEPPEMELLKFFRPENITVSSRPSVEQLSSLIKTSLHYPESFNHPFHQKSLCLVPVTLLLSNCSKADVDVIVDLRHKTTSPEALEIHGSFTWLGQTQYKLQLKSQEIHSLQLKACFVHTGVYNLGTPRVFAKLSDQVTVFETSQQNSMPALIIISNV
UniProt P16401, sequence (P16401 whole entry): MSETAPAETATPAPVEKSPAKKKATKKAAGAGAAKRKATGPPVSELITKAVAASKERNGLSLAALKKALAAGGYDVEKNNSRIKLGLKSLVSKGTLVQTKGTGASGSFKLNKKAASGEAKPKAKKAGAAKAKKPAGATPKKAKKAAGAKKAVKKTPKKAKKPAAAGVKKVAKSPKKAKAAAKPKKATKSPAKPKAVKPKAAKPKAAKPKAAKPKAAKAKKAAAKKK
UniProt P16403, sequence (P16403 whole entry): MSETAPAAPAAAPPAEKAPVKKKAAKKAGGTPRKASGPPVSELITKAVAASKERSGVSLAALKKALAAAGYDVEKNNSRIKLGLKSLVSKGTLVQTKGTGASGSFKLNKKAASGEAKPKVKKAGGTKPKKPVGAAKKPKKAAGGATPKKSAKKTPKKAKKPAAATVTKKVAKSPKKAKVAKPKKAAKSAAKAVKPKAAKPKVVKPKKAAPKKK
UniProt O43615, sequence (O43615 whole entry): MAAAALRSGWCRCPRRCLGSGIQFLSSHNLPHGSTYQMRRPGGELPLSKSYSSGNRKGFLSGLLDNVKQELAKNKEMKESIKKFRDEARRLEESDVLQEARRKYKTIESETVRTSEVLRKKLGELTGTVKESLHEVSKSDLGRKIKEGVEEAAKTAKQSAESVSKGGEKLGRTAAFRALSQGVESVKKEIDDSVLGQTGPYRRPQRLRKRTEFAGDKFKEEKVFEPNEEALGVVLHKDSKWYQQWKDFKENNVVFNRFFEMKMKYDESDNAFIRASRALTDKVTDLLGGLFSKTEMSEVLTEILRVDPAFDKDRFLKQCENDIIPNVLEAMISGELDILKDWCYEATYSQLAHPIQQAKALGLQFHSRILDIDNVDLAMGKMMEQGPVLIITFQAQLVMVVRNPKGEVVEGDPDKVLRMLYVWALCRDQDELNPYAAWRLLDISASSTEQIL
UniProt P49427, sequence (P49427 whole entry): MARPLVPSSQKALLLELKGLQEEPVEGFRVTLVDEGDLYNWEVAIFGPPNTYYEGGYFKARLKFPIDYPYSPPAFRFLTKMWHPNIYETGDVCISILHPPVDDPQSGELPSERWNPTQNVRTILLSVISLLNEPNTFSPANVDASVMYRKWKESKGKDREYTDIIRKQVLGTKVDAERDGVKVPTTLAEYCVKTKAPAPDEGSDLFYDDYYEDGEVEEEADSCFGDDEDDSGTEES
UniProt O43865, sequence (O43865 whole entry): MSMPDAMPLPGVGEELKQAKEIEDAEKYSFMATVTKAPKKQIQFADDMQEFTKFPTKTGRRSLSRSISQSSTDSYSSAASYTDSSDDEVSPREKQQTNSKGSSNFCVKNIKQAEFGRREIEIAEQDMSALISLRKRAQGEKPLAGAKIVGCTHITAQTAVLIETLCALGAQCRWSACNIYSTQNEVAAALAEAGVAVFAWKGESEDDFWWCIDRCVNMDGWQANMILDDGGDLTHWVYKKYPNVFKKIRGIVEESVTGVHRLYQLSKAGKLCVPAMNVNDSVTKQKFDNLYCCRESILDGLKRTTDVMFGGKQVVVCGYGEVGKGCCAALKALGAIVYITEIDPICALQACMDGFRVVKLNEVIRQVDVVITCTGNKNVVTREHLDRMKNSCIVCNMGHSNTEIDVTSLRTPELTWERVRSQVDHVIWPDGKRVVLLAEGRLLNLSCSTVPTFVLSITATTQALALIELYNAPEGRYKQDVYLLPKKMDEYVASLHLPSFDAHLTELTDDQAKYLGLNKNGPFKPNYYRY
UniProt Q96SW2, sequence (Q96SW2 whole entry, one chain of several): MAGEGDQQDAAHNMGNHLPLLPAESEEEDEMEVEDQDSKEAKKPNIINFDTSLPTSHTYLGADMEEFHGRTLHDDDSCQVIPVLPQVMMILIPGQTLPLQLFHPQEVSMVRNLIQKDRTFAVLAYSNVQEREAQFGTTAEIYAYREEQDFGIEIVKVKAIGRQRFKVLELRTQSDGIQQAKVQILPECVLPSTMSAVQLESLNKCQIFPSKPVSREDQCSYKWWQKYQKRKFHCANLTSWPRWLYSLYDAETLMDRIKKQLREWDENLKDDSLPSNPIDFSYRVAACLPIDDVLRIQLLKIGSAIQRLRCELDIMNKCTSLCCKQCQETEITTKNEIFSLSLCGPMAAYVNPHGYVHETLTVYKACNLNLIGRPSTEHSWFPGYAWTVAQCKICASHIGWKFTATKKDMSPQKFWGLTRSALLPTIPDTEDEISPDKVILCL

Turning to CDC34 (UniProt P49427), the NP40-soluble protein abundance runs as follows: (concentration: 0.1mM) 1.69 ± 0.2; (concentration: 0.5mM) 1.07 ± 0.037; (concentration: 1mM) 1.79 ± 0.077; (concentration: 2mM) 1.15 ± 0.11; (concentration: 4mM) 1.16 ± 0.092; (concentration: 6mM) 1.12 ± 0.1. For the same target, the NP40-soluble protein abundance was found to be 1.01 ± 0.078 (concentration: 8mM) and 1.06 ± 0.084 (concentration: 10mM).
For HMGN4 (UniProt O00479), the NP40-soluble protein abundance came out at 1.08 ± 0.057 (concentration: 0.1mM); 1.06 ± 0.12 (concentration: 0.5mM); 1.02 ± 0.12 (concentration: 1mM); 1.31 ± 0.04 (concentration: 2mM); 1.83 ± 0.15 (concentration: 4mM); 2.26 ± 0.16 (concentration: 6mM). Further, the NP40-soluble protein abundance by setting is: (concentration: 8mM) 1.51 ± 0.74; (concentration: 10mM) 4.79 ± 0.19.
UniProt O43865: the NP40-soluble protein abundance is, setting by setting: (concentration: 0.1mM) 0.969 ± 0.025; (concentration: 0.5mM) 0.99 ± 0.044; (concentration: 1mM) 0.959 ± 0.057; (concentration: 2mM) 0.944 ± 0.025; (concentration: 4mM) 0.914 ± 0.021; (concentration: 6mM) 0.955 ± 0.029. Moreover, the NP40-soluble protein abundance was determined as 0.973 ± 0.056 (concentration: 8mM) and 0.98 ± 0.047 (concentration: 10mM).
HIST1H1C (UniProt P16403): the NP40-soluble protein abundance runs as follows: (concentration: 0.1mM) 0.984 ± 0.038; (concentration: 0.5mM) 1.11 ± 0.074; (concentration: 1mM) 1.18 ± 0.072; (concentration: 2mM) 1.22 ± 0.048; (concentration: 4mM) 1.23 ± 0.096; (concentration: 6mM) 1.38 ± 0.074. In addition, the NP40-soluble protein abundance runs as follows: (concentration: 8mM) 1.26 ± 0.1; (concentration: 10mM) 1.78 ± 0.15.
Regarding TIMM44 (UniProt O43615), the NP40-soluble protein abundance reads like this: (concentration: 0.1mM) 0.992 ± 0.035; (concentration: 0.5mM) 0.989 ± 0.041; (concentration: 1mM) 0.993 ± 0.057; (concentration: 2mM) 0.946 ± 0.058; (concentration: 4mM) 0.954 ± 0.09; (concentration: 6mM) 0.914 ± 0.082. For the same target, the NP40-soluble protein abundance turned out to be 0.946 ± 0.058 (concentration: 8mM) and 0.93 ± 0.064 (concentration: 10mM).
For the target J3QT87|Q96SW2|Q96SW2-2 (UniProt Q96SW2), the NP40-soluble protein abundance came to 1.07 ± 0.084 (concentration: 0.1mM); 1.07 ± 0.1 (concentration: 0.5mM); 0.979 ± 0.034 (concentration: 1mM); 1.03 ± 0.12 (concentration: 2mM); 1.05 ± 0.061 (concentration: 4mM); 1.04 ± 0.1 (concentration: 6mM). The NP40-soluble protein abundance is, setting by setting: (concentration: 8mM) 0.946 ± 0.047; (concentration: 10mM) 0.931 ± 0.039.
On to UniProt O75554|O75554-2, for which the NP40-soluble protein abundance runs as follows: (concentration: 0.1mM) 1.01 ± 0.045; (concentration: 0.5mM) 1.07 ± 0.1; (concentration: 1mM) 1.08 ± 0.083; (concentration: 2mM) 1.05 ± 0.12; (concentration: 4mM) 1.04 ± 0.059; (concentration: 6mM) 1.09 ± 0.12. Also, the NP40-soluble protein abundance was 1.12 ± 0.072 (concentration: 8mM) and 1.06 ± 0.034 (concentration: 10mM).
As for UniProt P38159|P38159-2, the NP40-soluble protein abundance is, setting by setting: (concentration: 0.1mM) 1.02 ± 0.048; (concentration: 0.5mM) 1.02 ± 0.027; (concentration: 1mM) 1.18 ± 0.036; (concentration: 2mM) 1.29 ± 0.043; (concentration: 4mM) 1.47 ± 0.052; (concentration: 6mM) 1.65 ± 0.1. Besides, the NP40-soluble protein abundance came out at 1.8 ± 0.15 (concentration: 8mM) and 2.04 ± 0.32 (concentration: 10mM).
For the target J3QQJ5|Q9Y2L5 (UniProt Q9Y2L5), the NP40-soluble protein abundance runs as follows: (concentration: 0.1mM) 1.09 ± 0.062; (concentration: 0.5mM) 1.1 ± 0.12; (concentration: 1mM) 1.05 ± 0.091; (concentration: 2mM) 1.03 ± 0.11; (concentration: 4mM) 1 ± 0.14; (concentration: 6mM) 0.989 ± 0.13. In addition, the NP40-soluble protein abundance worked out at 1.01 ± 0.12 (concentration: 8mM) and 0.981 ± 0.13 (concentration: 10mM).
In the case of HIST1H1E (UniProt P10412), the NP40-soluble protein abundance (concentration: 0.1mM) came out at 1.02 ± 0.12; the NP40-soluble protein abundance (concentration: 0.5mM) came out at 1.05 ± 0.1; the NP40-soluble protein abundance (concentration: 1mM) came to 1.13 ± 0.15; the NP40-soluble protein abundance (concentration: 2mM) worked out at 1.24 ± 0.11; the NP40-soluble protein abundance (concentration: 4mM) was 1.26 ± 0.055; the NP40-soluble protein abundance (concentration: 6mM) is 1.38 ± 0.064. The NP40-soluble protein abundance is 1.28 ± 0.18 (concentration: 8mM) and 2.05 ± 0.41 (concentration: 10mM).
For IGHMBP2 (UniProt P38935), the NP40-soluble protein abundance runs as follows: (concentration: 0.1mM) 1.07 ± 0.072; (concentration: 0.5mM) 1.09 ± 0.1; (concentration: 1mM) 1.14 ± 0.099; (concentration: 2mM) 1.26 ± 0.17; (concentration: 4mM) 1.44 ± 0.26; (concentration: 6mM) 1.6 ± 0.27. Moreover, the NP40-soluble protein abundance reads like this: (concentration: 8mM) 1.7 ± 0.43; (concentration: 10mM) 1.92 ± 0.48.
Regarding UniProt P06729, the NP40-soluble protein abundance stood at 0.895 ± 0.023 (concentration: 0.1mM); 0.902 ± 0.035 (concentration: 0.5mM); 0.912 ± 0.02 (concentration: 1mM); 0.88 ± 0.072 (concentration: 2mM); 0.852 ± 0.038 (concentration: 4mM); 0.89 ± 0.053 (concentration: 6mM). The NP40-soluble protein abundance is 0.893 ± 0.036 (concentration: 8mM) and 0.903 ± 0.039 (concentration: 10mM).
In the case of “P0DN76|Q01081|Q01081-2 (UniProt Q01081+P0DN76)”, the NP40-soluble protein abundance reads like this: (concentration: 0.1mM) 1.23 ± 0.074; (concentration: 0.5mM) 1.61 ± 0.28; (concentration: 1mM) 1.64 ± 0.32; (concentration: 2mM) 1.67 ± 0.32; (concentration: 4mM) 1.71 ± 0.36; (concentration: 6mM) 1.78 ± 0.4. The NP40-soluble protein abundance by setting is: (concentration: 8mM) 1.79 ± 0.45; (concentration: 10mM) 1.76 ± 0.38.
On to HIST1H1B (UniProt P16401), for which the NP40-soluble protein abundance worked out at 0.956 ± 0.023 (concentration: 0.1mM); 0.937 ± 0.02 (concentration: 0.5mM); 1.09 ± 0.037 (concentration: 1mM); 1.15 ± 0.014 (concentration: 2mM); 1.22 ± 0.042 (concentration: 4mM); 1.272 ± 0.012 (concentration: 6mM). Also, the NP40-soluble protein abundance came to 1.22 ± 0.039 (concentration: 8mM) and 1.73 ± 0.19 (concentration: 10mM).
Regarding M0R2U2|P22087 (UniProt P22087), the NP40-soluble protein abundance by setting is: (concentration: 0.1mM) 1.02 ± 0.054; (concentration: 0.5mM) 1.03 ± 0.032; (concentration: 1mM) 1.08 ± 0.068; (concentration: 2mM) 1.21 ± 0.056; (concentration: 4mM) 1.52 ± 0.068; (concentration: 6mM) 1.77 ± 0.082. Moreover, the NP40-soluble protein abundance is, setting by setting: (concentration: 8mM) 2.13 ± 0.11; (concentration: 10mM) 2.47 ± 0.083.
